Screening results: PubChem BioAssay, National Center for Advancing Translational Sciences (NCATS)
Shown are actives, neighbours in structure and some others; about 7.9% of the full set was active somewhere.
KB-3-1 tox: qHTS assay for MDR1-selective chemotherapeutics: Primary screen using the parental adenocarcinoma cell KB-3-1. KB-3-1 viability, CellTiter-Glo ATP luminescence, 72 h. Potency, µM (doses to about 46.1 µM), usual class: cytotoxic. 400,000 tested, 1.4% active; further: nearly all actives have a fitted effect of over 60% in size
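Parental KB-3-1 adenocarcinoma cells in phenol-red-free DMEM with 10% FBS were pin-treated with compounds at several concentrations, incubated 72 h at 37 °C, and viability read by CellTiter-Glo luminescence; concentration-effect curves were fitted after normalization.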
SW480 rerep: A quantitative high throughput screen for small molecules that induce DNA re-replication in SW480 colon adenocarcinoma cells; Potency, µM (highest dose often 46.1 µM), actives largely listed as activators; AID 624297, 2012; SW480 DNA re-replication, Hoechst DNA content imaging, 48 h; 340,000 tested, 1.8% active; further: nearly all actives have a fitted effect of over 55% in size
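Hoechst fluorescence of nuclei (405 nm excitation, 500-530 nm emission) measured by plate-scanning imager after 48 hr compound exposure at 37 C; re-replication scored as increased number of nuclei with elevated intensity.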
HT1080-NT tox: qHTS for induction of synthetic lethality in tumor cells producing 2HG: qHTS for the HT-1080-NT fibrosarcoma cell line. HT-1080-NT fibrosarcoma viability, CellTiter-Glo ATP luminescence, 48 h. Potency, µM (highest dose often 46.1 µM), most hits filed as cytotoxic. 360,000 tested, 1.6% active. AID 686970, 2013;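 further: NT is the 2HG producing partner of a matched IDH1 knockdown line; nearly all actives have a fitted effect of over 55% in size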
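Toxicity toward the 2HG-producing NT line was scored as %Activity, normalised to DMSO and no-cell wells, from CellTiter-Glo luminescence after 48 hours' treatment.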
KB-V1 MDR tox: qHTS assay for MDR1-selective chemotherapeutics: Primary screen using the drug-selected MDR subline cells KB-V1. 400,000 tested, 3.4% active. KB-V1 MDR cells viability, CellTiter-Glo, 72 h. Potency, µM (series often up to 46.1 µM), most hits filed as cytotoxic; further: nearly all actives have a fitted effect of over 60% in size
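Cytotoxicity toward P-gp-expressing KB-V1 cells was determined as loss of CellTiter-Glo luminescence after 72 h at 37 degrees C. Compounds were tested in quantitative HTS format across a concentration range, with curves fitted to normalized data.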
MCF10A rereplic: A quantitative high throughput screen for small molecules that induce DNA re-replication in MCF 10a normal breast cells; MCF 10A DNA re-replication, Hoechst nuclear intensity, 48 h; Potency, µM (series often up to 46.1 µM), actives largely listed as activators; 350,000 tested, 2.9% active; AID 624296, 2012; further: nearly all actives have a fitted effect of over 50% in size
HT1080 IDH1KD tx: qHTS for induction of synthetic lethality in tumor cells producing 2HG: qHTS for the HT-1080-IDH1KD cell line; HT-1080 IDH1 knockdown viability, ATP luminescence, 48 h; 360,000 tested, 2% active; AID 686971, 2013; Potency, µM (highest dose often 46.1 µM), hits mostly cytotoxic
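Cytotoxicity counter-line: IDH1KD HT-1080, 48 h, CellTiter-Glo. Curves classed by r2, magnitude and activity.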
Hits are given with their value; – = inactive; ? = inconclusive; · = not tested or not shown; [ ] = dose if it differs, or a comment. The call rests on the fitted dose curve; in most records, active means well fitted curve in the direction sought with a large enough effect; inconclusive means small, poorly fitted or top-dose-only effect, or another doubt; inactive means no such curve, though single readings can be large; an effect the other way counts as inactive or inconclusive.

SMILES	KB-3-1 tox	SW480 rerep	HT1080-NT tox	KB-V1 MDR tox	MCF10A rereplic	HT1080 IDH1KD tx
CN(C)/C=C(\C#N)S(=O)(=O)C(C)(C)C	–	–	–	–	5.2µM	–
Cc1cc(-c2ccc(/C=N/n3cnnc3)o2)ccc1Cl	–	–	–	–	–	–
CCOC(=O)c1cnc(SCc2nc(N)nc(Nc3ccc(F)cc3)n2)nc1N	?	?	–	?	3.7µM	?
Cc1nc2ccccc2c(=O)n1NCc1cc(Br)cs1	–	?	–	–	23.1µM	–
O=C(CSc1nncn1-c1ccccc1)Nc1cccc(S(=O)(=O)N2CCCCC2)c1	·	–	·	·	–	·
COc1ccc2[nH]c(C)c(CCNC(=S)Nc3cc(C)cc(C)c3)c2c1	–	?	–	–	–	–
COc1ccc(-c2nn(-c3ccccc3)cc2C(=O)N(C)CC(=O)Nc2ccccc2Br)cc1	?	–	–	–	?	–
C[C@H](O)[C@@H]1CN2CCc3c([nH]c4ccccc34)[C@@H]2C[C@@H]1N(C)C(=O)Nc1ccc(F)cc1	–	·	–	–	·	–
CCc1ccc(NC(=O)CSc2nc3n[nH]c(C)c3c(=N)n2-c2cccc(OC)c2)cc1	–	–	?	?	?	11µM
N#CCCN(Cc1ccccc1)C(=S)NC(=O)c1ccccc1	–	?	1.26µM	?	–	1.12µM
O=C1CC(N2CCN(c3ccc(O)cc3)CC2)C(=O)N1Cc1cccs1 (stereo not given)	–	–	?	–	–	?
Cc1ccc2c(c1)C(=O)N1[C@H]3c4cc(C)ccc4OC[C@@H]3[C@H](c3ccccc3)[C@]1(C)C(=O)N2	?	?	?	?	5.8µM	7.3µM
CCCCC(=O)Nc1ccc(NC(=O)c2cnccn2)cn1	–	–	–	?	–	–
Cc1cc([N+](=O)[O-])nn1CCCC(=O)Nc1cc(Oc2ccc(F)cc2)cc([N+](=O)[O-])c1	–	–	–	5.8µM	–	–
COCC(=O)Nc1ccc2c(c1)OCC(=O)N2Cc1ccc(C)cc1	–	–	–	–	23µM	–
CCOc1ccccc1Nc1nnc(SCc2nnc(-c3cc(OC)c(OC)c(OC)c3)o2)s1	–	–	–	?	?	–
COc1cc(/C=C2/SC(=Nc3ccc(O)cc3)NC2=O)cc(OC)c1O	?	20.6µM	–	–	?	–
Cc1ccc(O)c(C(=O)CC(=O)c2ccccc2Cl)c1	?	–	?	7.3µM	?	12µM
O=C(CCc1ccccc1)NC(=S)Nc1cccc(Br)c1	–	–	–	–	16.4µM	–
CCC(=O)N1CCc2cc(S(=O)(=O)CCC(=O)NC(C)CC)ccc21 (stereo not given)	–	–	–	–	–	–
CCn1c2ccccc2c2cnc(N=CN(C)C)c(C#N)c21	–	–	–	7.31µM	–	–
COc1cc(OC)cc(C2=Cc3ccc(OC)cc3C(CC(C)=O)N2c2ccc(C#CC3(N)CCCCC3)cc2)c1 (stereo not given)	?	·	16µM	–	·	26µM
COc1ccc(NC(=O)C2(C)Cc3c(-c4cccc(C(N)=O)c4)ccnc3O2)cc1 (stereo not given)	7.3µM	·	?	?	·	?
O=C(CNS(=O)(=O)c1ccc(Br)s1)NCc1ccc(F)cc1	–	–	–	–	–	–
CC1CCCN(S(=O)(=O)c2ccc(NC(=O)CCN3C(=O)c4ccccc4C3=O)cc2)C1 (stereo not given)	–	–	–	–	–	–
SMILES	KB-3-1 tox	SW480 rerep	HT1080-NT tox	KB-V1 MDR tox	MCF10A rereplic	HT1080 IDH1KD tx
COc1ccc(C(=O)NC(=S)Nc2ccccc2N2CCOCC2)cc1Br	–	–	–	16.4µM	?	–
CCOC(=O)/C(=N\Nc1ccc(C(C)=O)cc1)c1csc(Nc2ccccc2)n1	?	?	16µM	?	–	16µM
Cc1cccc(-n2c(=O)c(C#N)cc3c(=O)n4ccccc4nc32)c1	–	16µM	–	–	?	–
CN(C)c1ccc(NC(=O)CSc2nc3ccccc3c(=O)n2C2CCCCC2)cc1	–	–	–	–	?	–
COc1ncnc2c1ncn2CCCNCC(c1ccccc1)c1ccccc1	–	·	–	–	·	–
CCOc1ccc(S(=O)(=O)N2CC(=O)Nc3ccccc32)cc1	?	14.6µM	?	?	?	11.6µM
COCC(C)n1c(C)cc(C(=O)CN2c3cccc4cccc(c34)S2(=O)=O)c1C (stereo not given)	–	–	–	–	–	–
COc1cc(NC(=O)CSc2nc3c(c(=O)n(C)c(=O)n3C)n2C)cc(OC)c1	–	–	–	–	–	–
COc1ccc(NS(=O)(=O)c2cc([N+](=O)[O-])ccc2NN=Cc2ccccc2OCC(=O)O)cc1	–	?	–	–	21µM	–
CCN(CC)c1ccc(NC(=O)c2ccccc2F)cc1	16µM	18µM	?	?	?	16µM
CCOC(=O)c1c(C)[nH]c(C(=O)COC(=O)c2ccc(O)cc2)c1C	–	–	–	?	–	–
O=C(Nc1cccc(S(=O)(=O)NC2=NCCCCC2)c1)c1cc(-c2ccco2)nc2ccccc12	–	?	?	–	16µM	–
CCOC(=O)c1cnc(-n2nc(C)cc2C)nc1Nc1ccc(C)cc1	–	–	–	1.03µM	–	–
O=C(Nc1ccccc1)c1ccccc1Oc1ccc(C(F)(F)F)cc1[N+](=O)[O-]	?	–	–	?	–	–
CCOC(=O)N1CCN(CCC(=O)Nc2ccc(Br)c(C)c2)CC1	?	–	–	18µM	–	–
Cc1cccn2c(=O)c3cc(C(=O)NCC4CCCO4)c(=N)n(CCc4ccccc4)c3nc12 (stereo not given)	–	?	–	–	–	–
COc1ccc(C2=Nn3c(nnc3-c3ccccc3OC)SC2)cc1OC1CCOC1 (stereo not given)	0.65µM	1µM	·	3.3µM	1.3µM	·
COc1cccc(N=Nc2ccc(O)c3ncccc23)c1	4.61µM	–	?	–	–	?
CC1(C)Cc2c(cnn2-c2ccc(F)cc2)C(NC(=O)CCN2CCCC2=O)C1 (stereo not given)	–	?	–	–	?	–
CN(C)c1nc(OCCNC(=O)Nc2ccccc2)nc(N(C)C)n1	–	–	–	–	–	–
Cn1nnnc1Sc1ncnc2scc(-c3cccc4ccccc34)c12	16µM	–	·	–	?	·
COc1ccc(C(=O)Nc2cccc(OC)c2)cc1	?	–	–	–	–	–
